Our source for the outcome and AC50 values is PubChem BioAssay (EPA / NIEHS).

Records with an inconclusive call do not appear. Activity calls are given as the source filed them. Rule for the calls: active = hit-call score of the fitted dose curve at least 0.9, where 1 is the maximum; inconclusive = response in the unintended direction; inactive = score below 0.9.

Read-out in the assay: xenobiotic metabolism (CYP1A2), CYP1A2 (gene 1544)
Kind of assay: CLD_CYP1A2_6hr: CellzDirect (CLD) Gene Expression Assay for xenobiotic metabolism (CYP1A2) at 6 hours (AID 2283663).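 For AC50: potency is for induction meaning a rise in mRNA above DMSO.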 The method, then:
CLD_6hr is a cell-based, multiplexed-readout assay that uses hepatocyte, a human liver primary cell, with measurements taken at 6 hours after chemical dosing in a 96-well plate.CLD_CYP1A2_6hr is one of 16 assay component(s) measured or calculated from the CLD_6hr assay. It is designed to make measurements of mRNA induction, a form of inducible reporter, as detected with chemiluminescence signals by Quantitative Nuclease Protection Assay (qNPA) technology.Data from the assay component CLD_CYP1A2_6hr was analyzed at the endpoint, CLD_CYP1A2_6hr, in the positive analysis fitting direction relative to DMSO as the negative control and baseline of activity. Using a type of inducible reporter, gain-of-signal activity can be used to understand changes in the reporter gene as they relate to the gene CYP1A2. Furthermore, this assay endpoint can be referred to as a primary readout. To generalize the intended target to other relatable targets, this assay endpoint is annotated to the cyp intended target family, where subfamily is xenobiotic metabolism.
Human hepatocyte cultures were treated daily for two consecutive days with fresh dosing solutions containing appropriate concentrations of the 320 ToxCast chemicals (chemical identities were blinded to CellzDirect and other ToxCast collaborators), vehicle control (0.2% DMSO), and positive control inducers as summarized in Table 1. Due to the large number of treatment groups and chemicals examined, the ToxCast chemicals were divided into two groups (spanning two independent cultures of hepatocytes from separate donor preparations (Hu778: ToxCast plates 1 and 2; Hu776: ToxCast plates 3 and 4). Each preparation of human hepatocyte cultures was treated with respective vehicle control, medium only control, set of six positive controls/reference chemicals for the five hepatic receptor pathways, and a subset of eight of the ToxCast chemicals (indoxacarb, pyrithiobac-sodium, norflurazon, cyhalofop-butyl, methomyl, thiram, acetochlor, and propiconazole). These replicate data, coupled with internal replicates designed within the blinded ToxCast chemical library, provided additional data to evaluate interindividual differences between hepatocyte preparations and their potential impact on chemical profiles.Cell morphology and integrity were evaluated using phase-contrast microscopy as an indicator of hepatocyte cell health (Tyson & Green, 1987). Cultures for each treatment group (i.e., media, vehicle [0.2% DMSO], positive control inducers [multiple concentrations], and the ToxCast chemicals [multiple concentrations]) were observed and cell morphology was assessed relative to vehicle control cultures at each harvest time point (0, 6, 24, or 48 h). […] Images were evaluated at the conclusion of the study to assess changes in cell integrity and account for the effects of chemical exposure on uncharacteristic changes in concentration-dependent gene expression profiles. The results from these determinations of apparent cytotoxicity were annotated (yes/no) alongside the corresponding qNPA data for reference.At the conclusion of each treatment period, hepatocyte cultures (96-well) were washed with 1 volume of HBSS, lysed by addition of 25 ul ArrayPlate lysis buffer (HTG, Tucson, AZ), and 70 ul/well of Denaturation Oil, denatured by incubation at 95C for 10 min, and frozen at approximately -70C until analysis by nuclease protection assay (qNPA) (Roberts et al., 2007). For qNPA analysis, cell lysates were thawed at 50C for approximately 30 min, qNPA probes were added, and samples were incubated at 95C for 10 min to begin the detection process by denaturing the target RNA, dissociating the duplexes and secondary structure hybridization. At the conclusion of the hybridization period, S1 nuclease reagent was added to each sample to digest all nonprotected nucleotides at 50C for 60-90 min. […]
`CCCN(CCC)c1c([N+](=O)[O-])cc(C(F)(F)F)cc1[N+](=O)[O-]`: the result was inactive.
Usually AC50 stands for the concentration giving half of the maximal activity seen. `N#Cc1c(Cl)c(Cl)c(Cl)c(C#N)c1Cl`: the half-maximal activity concentration (AC50) was 31.7 µM (active).
Regarding `OCCOc1ccccc1`, the compound was called inactive.
With `CCCN(CCOc1c(Cl)cc(Cl)cc1Cl)C(=O)n1ccnc1`, the concentration at half-maximal activity (AC50) is 0.0805 µM (active).
For `COP(=O)(OC)OC=C(Cl)Cl`, the result was inactive.
For the compound `Cc1[nH]c(=O)n(C(C)(C)C)c(=O)c1Cl`, the result was inactive.
For the compound `O=C(Nc1ccccc1)Nc1cnns1`, the AC50 is 3.08 µM (active).
For `CNC(=O)Oc1ccccc1OC(C)C`, the compound was called inactive.
Same read-out and setting: the same measure for `CC(C)(C)C(O)/C(=C\c1ccc(Cl)cc1Cl)n1cncn1` (stereo not given): “inactive”.
Consider `CCN(CC)C(=O)SCc1ccc(Cl)cc1`, for which the compound was classed as inactive.
In the case of `O=C(NC(=O)c1c(F)cccc1F)Nc1ccc(OC(F)(F)C(F)OC(F)(F)F)c(Cl)c1` (stereo not given), the compound was called inactive.
For the compound `COC(=O)c1ccccc1CS(=O)(=O)NC(=O)Nc1nc(OC)cc(OC)n1`, the call was inactive.
In the case of `COP(=S)(OC)Oc1ccc([N+](=O)[O-])cc1`, the AC50 was 3.16 µM (active).
Turning to `O=C(O)COc1ccc(Cl)cc1Cl`, the AC50 was 1.89 µM (active).
With `CNC(=O)CSP(=S)(OC)OC`, the half-maximal activity concentration (AC50) was 0.327 µM (active).
Turning to `CC(C)(C)C(O)C(Oc1ccc(Cl)cc1)n1cncn1` (stereo not given), the compound was called inactive.
Consider `CC1(C)C(C=C(Cl)Cl)C1C(=O)OC(C#N)c1ccc(F)c(Oc2ccccc2)c1` (stereo not given), for which the result was inactive.
Take `COP(=S)(OC)Oc1ccc(SC)c(C)c1`: the AC50 is 5.14 µM (active).
Take `CNC(=O)/C=C(\C)OP(=O)(OC)OC`: the result was inactive.
With `COC(=O)c1ccccc1S(=O)(=O)NC(=O)N(C)c1nc(C)nc(OC)n1`, the AC50 was 20 µM (active).
With `CN1CSC(=S)N(C)C1`, the compound was called inactive.
On the same count and under the same terms, the same measure for `C[C@H]1[C@H](c2ccc(Cl)cc2)SC(=O)N1C(=O)NC1CCCCC1`: “inactive”.
As for `Clc1ccccc1-c1nnc(-c2ccccc2Cl)nn1`, the result was inactive.
In the case of `COc1cc(OC)nc(NC(=O)NS(=O)(=O)c2cc(NC=O)ccc2C(=O)N(C)C)n1`, the outcome was inactive.
In the case of `CNC(=O)Oc1cccc(N=CN(C)C)c1`, the call was inactive.
For `CCOc1nc(NC)nc(NC(=O)NS(=O)(=O)c2ccccc2C(=O)OC)n1`, the compound was called inactive.
Regarding `CCc1ccc(C(=O)NN(C(=O)c2cc(C)cc(C)c2)C(C)(C)C)cc1`, the AC50 was 33.7 µM (active).
Consider `CCC(C)Nc1c([N+](=O)[O-])cc(C(C)(C)C)cc1[N+](=O)[O-]` (stereo not given), for which the AC50 is 5.44 µM (active).
Turning to `O=C(O)CCCOc1ccc(Cl)cc1Cl`, the outcome was inactive.
In the case of `CCC(C)(NC(=O)c1cc(Cl)c(C)c(Cl)c1)C(=O)CCl` (stereo not given), the outcome was inactive.
Still for that read-out and setting: the same measure for `CC(C)N(C(=O)COc1nnc(C(F)(F)F)s1)c1ccc(F)cc1`: “inactive”.
As to `CC(C)OC(=O)Nc1cccc(Cl)c1`, the AC50 was 3.11 µM (active).
For the compound `CCOCN(C(=O)CCl)c1c(C)cccc1CC`, the result was inactive.
As to `N#CN`, the compound was called inactive.
In the case of `COc1nn(CSP(=S)(OC)OC)c(=O)s1`, the AC50 was 2.89 µM (active).
Regarding `CCS(=O)(=O)c1cccnc1S(=O)(=O)NC(=O)Nc1nc(OC)cc(OC)n1`, the compound was called inactive.
With `[2H]C1([2H])[n+]2ccccc2-c2cccc[n+]2C1([2H])[2H]`, the call was inactive.
On to `O=S(=O)(O)C(F)(F)C(F)(F)C(F)(F)C(F)(F)C(F)(F)C(F)(F)C(F)(F)C(F)(F)F`, for which the outcome was inactive.
In the case of `COC(=O)c1ccccc1S(=O)(=O)NC(=O)Nc1nc(C)nc(OC)n1`, the call was inactive.
Take `O=[N+]([O-])/N=C1\NCCN1Cc1ccc(Cl)nc1`: the outcome was inactive.
